Most compounds without a hit are left out; they make up all but 11% or so of the library.
G9a inh – qHTS Assay for Inhibitors of Histone Lysine Methyltransferase G9a | Histone-lysine N-methyltransferase EHMT2 (Homo sapiens), Q96KQ7 | G9a H3K9 monomethylation, AlphaScreen, 2 h | Potency, µM (doses to about 102 µM), inactives show at the top dose activity, negative = inhibition, most hits filed as inhibitors | hit rate 8.8% among 350,000 | AID 504332, 2011; further: potency means the concentration at half of the fitted maximal effect; nearly all actives have a fitted effect of over 75% in size
Target sequence (Q96KQ7 913-1193 limits assumed): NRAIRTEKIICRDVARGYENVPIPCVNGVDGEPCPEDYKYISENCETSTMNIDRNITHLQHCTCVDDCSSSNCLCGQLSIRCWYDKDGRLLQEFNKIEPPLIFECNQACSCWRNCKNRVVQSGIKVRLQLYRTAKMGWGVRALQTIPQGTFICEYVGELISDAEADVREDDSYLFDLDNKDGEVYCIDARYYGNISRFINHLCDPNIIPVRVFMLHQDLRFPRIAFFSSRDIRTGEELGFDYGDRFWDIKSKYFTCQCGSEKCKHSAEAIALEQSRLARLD
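Methyltransferase reactions run at room temperature for 2 h (20 nM enzyme, 500 nM biotin-H3K9 peptide, 20 uM SAM) after a 15 min compound preincubation; product detected by AlphaScreen beads and anti-H3K9me1 antibody.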
Sfp PPTase inh – qHTS Assay for Inhibitors of Bacillus subtilis Sfp phosphopantetheinyl transferase (PPTase) | Biochemical Sfp PPTase activity, qHTS | hit rate 3.5% among 310,000 | Potency, µM, for the others: largest response in the series, negative = inhibition, actives largely listed as inhibitors | 4'-phosphopantetheinyl transferase ffp (Bacillus subtilis), Q9F4F7;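 further: the enzyme is Sfp with the accession as filed and its product quenches rhodamine fluorescence; potency means the concentration at half of the fitted maximal effect; 0% = enzyme reaction without inhibitor and -100% = no enzyme wells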
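Fluorescence-quenching assay: 15 nM Sfp-PPTase preincubated 15 min at room temperature with compound, then 5 uM rhodamine-CoA and 12.5 uM BHQ-2-labelled YbbR peptide added. Fluorescence (ex 525/em 598 nm) read at start and after 30 min; difference gives rate.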
Tau fibril ThT – qHTS for Inhibitors of Tau Fibril Formation, Thioflavin T Binding; Microtubule-associated protein tau (Homo sapiens), P10636; recombinant tau K18 P301L, heparin-induced fibrillization, ThT fluorescence; Potency, µM (doses to about 57.4 µM), for inactives: at the top dose activity, negative = inhibition, usual class: inhibitors; hit rate 2.1% among 270,000; AID 1460, 2008; further: potency means the concentration at half of the fitted maximal effect; nearly all actives have a fitted effect of over 55% in size
Target sequence (P10636 561-689 P618L limits assumed): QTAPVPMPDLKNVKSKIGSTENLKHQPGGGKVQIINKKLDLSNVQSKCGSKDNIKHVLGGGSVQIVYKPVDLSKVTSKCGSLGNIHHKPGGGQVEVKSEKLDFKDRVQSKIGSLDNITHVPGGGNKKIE
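Aggregation was driven by heparin (20 uM final) acting on recombinant tau […] bearing P301L in 100 mM sodium acetate pH 7; fibrils were detected with Thioflavin T.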
Tau fibril FP – qHTS for Inhibitors of Tau Fibril Formation, Fluorescence Polarization. hit rate 0.39% among 280,000. Microtubule-associated protein tau (Homo sapiens), P10636. AID 1468, 2008. K18 P301L tau heparin fibrillization, Alexa594 FP, 6 h. Potency, µM (titrated, usually from 57.7 µM), for the others: at the highest dose activity, negative = inhibition, usual class: inhibitors; further: potency means the concentration at half of the fitted maximal effect; nearly all actives have a fitted effect of over 55% in size
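FP of Alexa 594-tau after heparin (20 uM) induction. Substrate: human K18 P301L, 15 uM unlabeled, 0.24 uM labeled. Buffer 100 mM sodium acetate pH 7. 6 hr, 37 C.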
Tau fluor counter – Counterscreen qHTS for Inhibitors of Tau Fibril Formation, Fluorescence Polarization; Potency, µM (highest dose often 57.7 µM), for inactives: at the highest dose activity change, negative = decrease; tau K18 P301L (four-repeat tau fragment) Alexa594 fluorescence, heparin fibrillization; hit rate 0.93% among 280,000; further: potency means the concentration at half of the fitted maximal effect; nearly all actives have a fitted effect of over 55% in size
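Human K18 P301L tau (15 uM unlabeled plus 0.24 uM Alexa 594-labeled, final) in 100 mM sodium acetate pH 7 was mixed with compound and 20 uM heparin and incubated 6 hr at 37 C.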
FBPA coupling cs – qHTS Assay for Inhibitors of Fructose-1,6-bisphosphate Aldolase from Giardia Lamblia: Coupling assay counterscreen | coupling enzyme system counterscreen, AmpLite Red fluorescence | activity change, negative = inhibition, % at 58.2 µM, hits read low | hit rate 0.67% among 290,000 | AID 2472, 2010; in the data active means activity change below about -30%
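Counterscreen of the coupled detection system alone, without aldolase: glyceraldehyde-3-phosphate coupling enzymes plus AmpLite Red readout. Compounds at 57.5 uM final, 10 min RT preincubation, 20 min RT reaction, fluorescence 525/598 nm.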
Starred values were filed as active, the others as inactive; ? = inconclusive; . = no result shown; [ ] = remark or other dose. Unless noted, the call rests on the fitted dose curve; in most records, active means well fitted curve in the direction sought with a large enough effect; inconclusive means small, poorly fitted or top-dose-only effect, or another doubt; inactive means no such curve, though single readings can be large; an effect the other way counts as inactive or inconclusive. Unless noted, on the % scale 0 is the no-effect control and ±100 the full control effect.

SMILES	G9a inh	Sfp PPTase inh	Tau fibril ThT	Tau fibril FP	Tau fluor counter	FBPA coupling cs
CC1CCCN(c2nc(N(C)c3ccccc3)nc(N)c2[N+](=O)[O-])C1 (centres undefined)	32µM*	12%	-14%	1%	-3%	-2
COc1cccc(NC(=S)NNC(=O)C(C)n2nc(C)c([N+](=O)[O-])c2C)c1 (centres undefined)	40µM*	21%	-1%	-2%	2%	-1
Cc1ccc(S(=O)(=O)c2nc(S(=O)(=O)c3ccc(C)cc3)c(NCc3ccco3)s2)cc1	17%[0.0925 µM]	15%	-9%	?	-22%	.
CCOc1cc(/C=C\[N+](=O)[O-])ccc1OCC(=O)Nc1ccccc1C	?	2µM*	-5%	-6%	4%	2
COc1ccc(-c2nc(N/N=C(\C)c3ccc(O)cc3)c3ccccc3n2)cc1	5%	-25%	?	6%	20µM*[quencher]	-6
O=C(NC1CCCCC1)N1CCN(c2ccccc2Cl)CC1	2%	14%	.	.	.	1
Cc1cc(C)cc(N2C(N)=NC(N)=NC2c2ccccc2F)c1 (centres undefined)	2%	-1%	.	.	.	-4
CCCOc1ccc(C2C(C(=O)c3ccc(C)o3)=C(O)C(=O)N2Cc2ccco2)cc1OCC (centres undefined)	.	-10%	.	.	.	4
OCCCN=c1cc(-c2ccccc2)oc2ccc(Cl)cc12	?	5%	-15%	1%	-6%	0
C(=C\c1ccncc1)/c1ccncc1	12%	14%	1%	9%	11%	-1
O=c1c(C(c2ccc(Cl)cc2)c2c(O)nc3n(c2=O)CCCS3)c(O)nc2n1CCCS2	-48%	-10%	11µM*	?	-28%	10
CCC(=O)N1CCN(c2ccc(Cl)cc2NC(=O)c2ccc([N+](=O)[O-])o2)CC1	?	8%	.	.	.	.
O=C(CNC(=O)c1nc[nH]c1C(=O)NCC(=O)OCc1ccccc1)OCc1ccccc1	.	17%	.	.	.	-3
COc1ccccc1N1CCN(C(c2cc3cc(C)ccc3[nH]c2=O)c2nnnn2C2CCCC2)CC1 (centres undefined)	?	?	-6%	-5%	-1%	-15
COc1ccc(/C=C/C(=O)c2cc(O)ccc2O)cc1	?	-40%	14µM*	?	14µM*[quencher]	0
O=C(C(=O)N1CCOCC1)c1c[nH]c2ccccc12	.	15%	4%	8%	8%	2
Cc1c(C(=O)O/N=C(\N)c2ccccn2)cccc1[N+](=O)[O-]	32µM*	7%	-10%	-3%	-3%	2
Cn1cc(/C=N/n2cnc3sc4c(c3c2=O)CCCC4)c2ccccc21	29%[12.7 µM]	1%	-8%	3%	-8%	-2
Cc1nc(C)c(NC(=O)OC(C)C)cc1NC(=O)OC(C)C	-7%	25%	3%	1%	-1%	2
CCCN(CCC)C1=N/C(=C\c2ccco2)C(=O)N1c1ccccc1	?	35µM*	?	-7%	-21%	4
COc1ccc(CN(C)CC(=O)Nc2ccccc2C(F)(F)F)c(OC)c1	3.5µM*	-44%	-2%	-3%	3%	-1
O=C(CCc1ccccc1)NNC(=S)NCCc1ccccc1	-11%	16%	.	.	.	.
CCOC(=O)c1c(CN2CCOCC2)n(C)c2cc(Br)c(O)c(CN(C)C)c12	11µM*	-4%	-5%	1%	-9%	-3
Cc1ccc(S(=O)(=O)N2CCOCC2)cc1C(=O)N1CCN(S(=O)(=O)c2cccc(F)c2)CC1	-9%[12.7 µM]	.	.	.	.	.
O=C(Nc1ccc(N2CCOCC2)c(Cl)c1)c1ccc2c(c1)OCCO2	?	-2%	4%	12%[2.34 µM]	18%[2.34 µM]	4

Assay outcomes: PubChem, National Center for Advancing Translational Sciences (NCATS)
